Measurements as given in PubChem BioAssay AID488821 (National Center for Advancing Translational Sciences (NCATS), 2010).
Results filed as inconclusive are left out. Entries that show only a call come without a potency. Active and inactive are the calls of the source. Calls follow the shape of the dose curve; as a rule, active = well fitted inhibition curve with a large enough effect; inconclusive = small, poorly fitted or top-dose-only effect, or effect the other way; inactive = flat fitted curve, though single readings scatter.

Assay: Counterscreen Assay for Enhancers of SMN2 Splice Variant Expression: Modulation of SMN1 Expression for Further Probe SAR
Conditions: HEK293 SMN1-luciferase reporter, luminescence, 30-36 h; series mostly up to 46.1 µM
From the text: NIH Chemical Genomics Center [NCGC] NIH Molecular Libraries Probe Production centers Network [MLPCN] MLPCN Grant: R03 MH084179-01 Assay Submitter (PI): Elliot Androphy NCGC Assay Overview: Spinal muscular atrophy (SMA) is caused by insufficient levels of the survival motor neuron protein SMN. The SMN locus on chromosome 5q13 contains two inverted copies of SMN called SMN1 and SMN2 which are 99% identical at the amino acid level. SMN1 is a fully functional protein and SMN2 skips exon 7 90% of the time. Skipping of exon 7 produces non-functional protein product. 10% of the SMN2 protein includes exon 7 and is fully functional. In the SMA disease state, mutations in the SMN1 locus are the cause of the disease state. Because only 10% of SMN2 is of the fully functional form, it is not sufficient to overcome the deficiency produced by the loss of the SMN1 product. A therapy that either increases the amount of SMN2 product made increases the inclusion of exon 7 has been proposed for the treatment of SMA. We have designed an assay to identify small molecules that can increase the amount of functional SMN2 product by appending a luciferase reporter gene after the native SMN2 gene, such that inclusion of exon 7 in the expressed product places the luciferase sequence in frame, thus generating functional luciferase enzyme. As a counterscreen for nonspecific modulators of expression, we have run compounds through a similar assay that measures expression of an SMN1-luciferase chimera.
NCGC Assay Protocol Summary: This screen utilizes a luciferase reporter gene assay, combining the promoter with the major portion of the native SMN1 cDNA (exons 1 -7, intron 8 , exon 8 fused to luciferase) stably expressed in HEK293 cells. Compounds that increase luciferase signal presumably enhance expression of the functional SMN1 splice variant. Passaging media contained DMEM w/ glutamax (+phenol red) 10% FCS, 1x pen/strep, 200 ug/ml hygro, 1x sodium pyruvate. Assay media contained DMEM w/ glutamax (-phenol red) 10% FCS, 1x pen strep, 1x pyruvate Sequence, Parameter, Value, Description (1) Cells, 5 uL, 2000 cells/well, 1536 TC treated White solid bottom plate (2) Time, 10-12 hours, 37C 5% CO2 (3) Compound, 23 nl, MLSMR Library (4) Control Compound, 23 nL, Sodium butyrate st 4.5mM (final) conc (5) Time, 30-36 hours, 37C 5% CO2 (6) Reagent, 3 ul, One Glo (TM) from Promega (7) Time, 5-15 minutes, Room temp (8) Detector, Viewlux: luminescent read, 60 second integration, high speed 2x binning Keywords: Spinal muscular atrophy, SMA, SMN2, high throughput screening, MLSMR, MLPCN, NIH Roadmap, qHTS and NCGC

Compound | Potency
NC(=O)C1CCN(c2nc(-c3cccc4ccccc34)cs2)CC1 | inactive
Cc1cccc(-c2csc(N3CCC(C(N)=O)CC3)n2)c1 | inactive
CN(C)c1cccc(-c2cc(N3CCC(C(N)=O)CC3)ncn2)c1 | inactive
CS(=O)(=O)N1CCN(c2nc(-c3ccc(Br)cc3)cs2)CC1 | inactive
CN(C)c1cccc(-c2nnc(N3CCC(C(N)=O)CC3)s2)c1 | 6.14 µM (active)
NC(=O)C1CCN(c2ncc(Br)s2)CC1 | inactive
NC(=O)C1CCN(c2ncc(-c3ccc4c(c3)OCO4)s2)CC1 | 0.972 µM (active)
CCOc1ccc(-c2csc(N3CCC(C(N)=O)CC3)n2)cc1 | inactive
O=C(c1ccco1)N1CCN(c2nc(-c3ccc(Br)cc3)cs2)CC1 | inactive
N#Cc1ccccc1-c1csc(N2CCC(C(N)=O)CC2)n1 | inactive
NC(=O)C1CCN(c2ncc(-c3ccc4c(c3)OCCO4)s2)CC1 | 1.22 µM (active)
CS(=O)(=O)c1ccc(-c2csc(N3CCC(C(N)=O)CC3)n2)cc1 | inactive
CN(C)c1ccc(-c2csc(N3CCC(C(N)=O)CC3)n2)cc1 | inactive
O=C(Nc1ccccc1)C1CCN(c2ncc(-c3ccc4c(c3)OCCCO4)s2)CC1 | 0.487 µM (active)
CSc1ccc(-c2cnc(N3CCC(C(N)=O)CC3)s2)cc1 | 0.972 µM (active)
Brc1ccc(-c2csc(N3CCC(c4nn[nH]n4)CC3)n2)cc1 | inactive
NC(=O)C1CCN(c2nccc(Cl)n2)CC1 | inactive
CN(C)c1cccc(-c2ncc(F)c(N3CCC(C(N)=O)CC3)n2)c1 | inactive
NC(=O)C1CCN(c2ncc(-c3ccc(Cl)cc3)s2)CC1 | 9.72 µM (active)
c1c[nH]c(C2CCN(c3ncc(-c4ccc5c(c4)OCCCO5)s3)CC2)n1 | 9.72 µM (active)

Compound | Potency
NC(=O)C1CCN(c2nc(-c3ccc([N+](=O)[O-])cc3)cs2)CC1 | inactive
NC(=O)C1CCN(c2ncc(-c3ccc4c(c3)OCCCO4)s2)CC1 | 0.487 µM (active)
CC(C)Oc1cccc(-c2ccnc(N3CCC(C(N)=O)CC3)n2)c1 | 9.72 µM (active)
CC(C)Oc1ccc(-c2csc(N3CCC(C(N)=O)CC3)n2)cc1 | inactive
N#Cc1ccc(-c2csc(N3CCC(C(N)=O)CC3)n2)cc1 | inactive
NC(=O)C1CCN(c2ncc(-c3cccc(N4CCCC4)c3)s2)CC1 | 12.2 µM (active)
NC(=O)C1CCN(c2ncc(-c3ccc4c(c3)OC(F)(F)O4)s2)CC1 | 15.4 µM (active)
NC(=O)C1CCN(c2nc(-c3ccc(OC(F)(F)F)cc3)cs2)CC1 | inactive
NC(=O)C1CCN(c2ncc(-c3cccc(N4CCCCC4)c3)s2)CC1 | inactive
Cc1ccc(-c2ccnc(N3CCC(C(N)=O)CC3)n2)cc1 | 7.72 µM (active)
NC(=O)C1CCN(c2nc(-c3cccc(F)c3)cs2)CC1 | inactive
NC(=O)C1CCN(c2nnc(-c3ccc(Br)cc3)s2)CC1 | 12.2 µM (active)
O=C(Nc1ccccc1)C1CCN(c2nc(-c3ccc(Br)cc3)cs2)CC1 | inactive
O=C(NCCCCc1ccccc1)C1CCN(c2nc(-c3ccc(Br)cc3)cs2)CC1 | inactive
NC(=O)C1CCN(c2nc(-c3ccccc3[N+](=O)[O-])cs2)CC1 | inactive
CCOC(=O)C1CCN(c2ncc(-c3ccc4c(c3)OCCCO4)s2)CC1 | 0.387 µM (active)
CN(C)c1cccc(-c2nccc(N3CCC(C(N)=O)CC3)n2)c1 | inactive
COc1ccccc1-c1csc(N2CCC(C(N)=O)CC2)n1 | inactive
CC(=O)C1CCN(c2ncc(-c3cccc(N(C)C)c3)s2)CC1 | 12.2 µM (active)
CC(C)COc1ccc(-c2csc(N3CCC(C(N)=O)CC3)n2)cc1 | inactive
